# Values joined by “and” are separate entries in the source; they are usually repeats but may differ in a detail not shown here. Identical values can stand only once. Records with an inconclusive call do not appear. Where a call stands in place of a potency, no number is given. Some compounds were tested as several samples or in several runs, with calls that do not always agree. Active and inactive are the calls of the source. Unless noted, calls come from the whole dose curve; as a rule, active = well fitted curve in the direction sought with a large enough effect in the repeat runs; inconclusive = weak or mixed curves; inactive = no such curve, though single readings can be large; an effect the other way counts as inactive or inconclusive.
# Assays:
# [1] = qHTS assay to identify small molecule antagonists of the sonic hedgehog signaling (Shh) pathway (AID 1259369; calls by dose curve; note: nearly all actives have a fitted effect of over 45% in size; note: potency is the fitted concentration of half-maximal effect)
# Procedure, shortened: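 Inhibition of Shh signalling is measured as reduced Gli1-response-element firefly luciferase output in an NIH/3T3-derived stable reporter clone stimulated with conditioned medium for 24hr.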
# [2] = biological target: Estrogen receptor beta (Homo sapiens) (UniProt Q92731); assay: qHTS assay to identify small molecule antagonists of the estrogen receptor beta (ER-beta) signaling pathway (AID 1259378; active = well fitted inhibition curve with a large enough effect in the signal ratio in the repeat runs, not every such curve was filed as active; the % refers to the signal ratio; note: potency is the fitted concentration of half-maximal effect)
# Procedure, shortened: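 Antagonist mode: compounds added to beta-lactamase reporter HEK293T ER-beta-UAS cells stimulated with E2 (1nM final), 16 hr at 37C. LiveBLAzer B/G FRET substrate, 2 hours room temperature, fluorescence read-out.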
# [3] = qHTS assay to identify small molecule agonists of the androgen receptor (AR) signaling pathway in the presence of an antagonist - cell viability counter screen (AID 1259379); note: nearly all actives have a fitted effect of over 25% in size; note: potency is the fitted concentration of half-maximal effect
# Procedure, shortened: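 Fluorescence from CellTiter-Fluor, added after 15 hr and read 1 hr later, gave cell viability. Cells were MDA-kb2 exposed to compounds (15 concentrations) in the presence of 3.0uM nilutamide at 37C, 0% CO2.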
# [4] = qHTS assay to identify small molecule agonists of the estrogen receptor beta (ER-beta) signaling pathway - cell viability counter screen (AID 1259380); note: nearly all actives have a fitted effect of over 30% in size; note: potency is the fitted concentration of half-maximal effect
# Procedure, shortened: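 Same-well viability counter screen. Cells: ER-beta-UAS-bla HEK293T, plated 6 hr before compound, in 2% charcoal-stripped FBS. Compound exposure 16 hr, 37C; viability by CellTiter-Glo luminescence after 30 min at room temperature.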
# [5] = biological target: Androgen receptor (Homo sapiens) (UniProt P10275); assay: qHTS assay to identify small molecule agonists of the androgen receptor (AR) signaling pathway in the presence of an antagonist (AID 1259381; calls by dose curve; note: nearly all actives have a fitted effect of over 15% in size)
# Procedure, shortened: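 Cells are MDA-kb2 (human breast carcinoma, MMTV-luc, AR/GR responsive). Nilutamide is present at 3.0uM final throughout; compounds are added at 15 concentrations and incubated 16hr at 37C before ONE-Glo luminescence detection.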
# [6] = qHTS assay to identify small molecule antagonists of the estrogen receptor beta (ER-beta) signaling pathway - cell viability counter screen (AID 1259382); note: nearly all actives have a fitted effect of over 55% in size; note: potency is the fitted concentration of half-maximal effect
# Procedure, shortened: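 Following a 6 hr plating period, HEK293T cells carrying a UAS-driven beta-lactamase reporter under ER-beta control received compounds and 1nM E2 (final). After 16 hr at 37C and 2 hr substrate loading, CellTiter-Glo luminescence indicated viability.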
# [7] = biological target: Estrogen receptor (Homo sapiens) (UniProt P03372); assay: qHTS assay to identify small molecule agonists of the estrogen receptor alpha (ER-alpha) signaling pathway in the presence of an antagonist (AID 1259383; calls by dose curve; note: nearly all actives have a fitted effect of over 15% in size; note: potency is the fitted concentration of half-maximal effect; for activation: top concentration of the series differs between compounds)
# Procedure, shortened: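 Cells are hormone-deprived for 5 days (charcoal-stripped FBS, no phenol red), plated for 24hr, spiked with 10.0nM ICI-182,780, then dosed at 15 concentrations. After 22hr at 37C, ONE-Glo luminescence reports ERE-luciferase activity.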
# [8] = biological target: Thyrotropin receptor (Homo sapiens) (UniProt P16473); assay: qHTS assay to identify small molecule antagonists of the thyroid stimulating hormone receptor (TSHR) signaling pathway (AID 1259385; calls by dose curve; note: nearly all actives have a fitted effect of over 20% in size)
# Procedure, shortened: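 Antagonist mode: compound-treated TSHR-expressing HEK293 cells were stimulated with 1.5 ng/mL TSH (final) in presence of Ro20-1724 for 30 min at RT. HTRF cAMP detection after 1 h; each compound tested at 15 concentrations, triplicate.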
# [9] = qHTS assay to identify small molecule agonists of the estrogen receptor alpha (ER-alpha) signaling pathway in the presence of an antagonist - cell viability counter screen (AID 1259386);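 note: cells exposed to compounds for 22 h at 37 °C before the viability read; nearly all actives have a fitted effect of over 30% in size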; note: potency is the fitted concentration of half-maximal effect
# Procedure, shortened: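 Cells are starved of estrogens for 5 days in charcoal-stripped serum, seeded for 24hr and co-treated with ICI-182,780 (10.0nM final) and test compounds. After 22hr at 37C, viability is read as CellTiter-Fluor fluorescence.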
# [10] = biological target: Progesterone receptor (Homo sapiens) (UniProt P06401); assay: qHTS assay to identify small molecule agonists of the progesterone receptor (PR) signaling pathway (AID 1346784; calls by dose curve; note: nearly all actives have a fitted effect of over 30% in size)
# Procedure, shortened: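 Agonist mode, quantitative HTS format in a HEK 293T line expressing a UAS-controlled beta-lactamase reporter; 16 hr compound exposure at 37C in 2% charcoal-stripped FBS, then LiveBLAzer B/G FRET fluorescence.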
# [11] = biological target: Progesterone receptor (Homo sapiens) (UniProt P06401); assay: qHTS assay to identify small molecule antagonists of the progesterone receptor (PR) signaling pathway (AID 1346795; active = well fitted inhibition curve with a large enough effect in the signal ratio in the repeat runs, not every such curve was filed as active; the % refers to the signal ratio; note: potency is the fitted concentration of half-maximal effect)
# Procedure, shortened: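 HEK293T PR-UAS-bla reporter cells in charcoal-stripped serum (2%) received compound after a 6 hr settling period, followed by R5020 agonist at 1 nM final; 16 hr incubation preceded the FRET substrate step and fluorescence measurement.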
# [12] = qHTS assay to identify small molecule antagonists of the progesterone receptor (PR) signaling pathway - cell viability counter screen (AID 1346798); note: nearly all actives have a fitted effect of over 50% in size; note: potency is the fitted concentration of half-maximal effect
# Procedure, shortened: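 Same-well multiplex: after 16 hr at 37C with compound and R5020 stimulation, HEK293T cells carrying a UAS-bla reporter received LiveBLAzer substrate (2 hr RT), then CellTiter-Glo (30 min RT) for luminescent viability.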
# [13] = qHTS assay to identify small molecule agonists of the progesterone receptor (PR) signaling pathway - cell viability counter screen (AID 1346799; calls by dose curve; note: nearly all actives have a fitted effect of over 45% in size; note: potency is the fitted concentration of half-maximal effect)
# Procedure, shortened: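 Counter screen for cytotoxicity: compound-treated PR-UAS-bla HEK293T cells (16 hr, 37C, 5% CO2) were assayed with CellTiter-Glo, luminescence measured after 30 min at room temperature.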
# [14] = qHTS assay to identify small molecule agonists of the TGF-beta/Smad signaling pathway - cell viability counter screen (AID 1346829); note: top concentration of the series differs between compounds; nearly all actives have a fitted effect of over 45% in size
# Procedure, shortened: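 In parallel with the Smad reporter read, viability of HEK 293T cells stably carrying SBE-bla is quantified by ATP luminescence following 5 hr compound treatment.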
# [15] = qHTS assay to identify small molecule agonists of the TGF-beta/Smad signaling pathway (AID 1346859; active = well fitted activation curve with a large enough effect in the signal ratio in the repeat runs, not every such curve was filed as active; the % refers to the signal ratio; note: series mostly up to about 77 µM)
# Procedure, shortened: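 Smad-responsive beta-lactamase reporter cells (HEK 293T) received compounds from DMSO stocks after overnight attachment, were incubated 5 hr, then treated 2 hr with FRET substrate before dual-emission fluorescence measurement (405 nm excitation).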
# [16] = biological target: Thyrotropin-releasing hormone receptor (Homo sapiens) (UniProt P34981); assay: qHTS assay to identify small molecule antagonists of the thyrotropin-releasing hormone receptor (TRHR) signaling pathway (AID 1346877; active = well fitted inhibition curve with a large enough effect in the repeat runs, not every such curve was filed as active; note: series mostly up to about 51 µM)
# Procedure, shortened: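 Cells (TRHR-HEK293) are plated and kept 18 h at 37 °C/5% CO2. A calcium-sensitive dye is added for 2 h, compound follows for 5 min at room temperature, and TRH is then given at 1 nM final.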
# [17] = biological target: Estrogen receptor beta (Homo sapiens) (UniProt Q92731); assay: qHTS assay to identify small molecule agonists of the estrogen receptor beta (ER-beta) signaling pathway (AID 1259377; active = well fitted activation curve with a large enough effect in the signal ratio in the repeat runs, not every such curve was filed as active; the % refers to the signal ratio)
# Procedure, shortened: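 A UAS-controlled beta-lactamase reporter in ER-beta-UAS-bla HEK293T cells reports receptor activation. Compounds act for 16 hr at 37C in 2% charcoal-stripped serum, and a FRET substrate is read by fluorescence after 2 hours.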
# [18] = qHTS assay to identify small molecule agonists or antagonists of the thyroid stimulating hormone receptor (TSHR) signaling pathway - wild type cell line counter screen (AID 1259384; calls by dose curve)
# Procedure, shortened: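 Counter screen in untransfected Hek293: compounds (15-point titration, triplicate) plus phosphodiesterase inhibitor Ro20-1724 added after 18 h plating; 30 min RT. Intracellular cAMP via competitive d2/cryptate immunoassay, 1 h incubation.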
# [19] = qHTS assay to identify small molecule antagonists of the TGF-beta/Smad signaling pathway - cell viability counter screen (AID 1346824); note: nearly all actives have a fitted effect of over 50% in size
# Procedure, shortened: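 Cytotoxicity counter-screen run in the same wells as the beta-lactamase Smad reporter read: CellTiter-Glo luminescence after 30 min at room temperature. HEK 293T SBE-bla cells had 5 hr compound exposure at 37 C with TGF-beta1 (0.25 ng/mL stock).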
# [20] = biological target: Thyrotropin-releasing hormone receptor (Homo sapiens) (UniProt P34981); assay: qHTS assay to identify small molecule agonists of the thyrotropin-releasing hormone receptor (TRHR) signaling pathway (AID 1346891; calls by dose curve;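 note: HEK293 cells expressing TRHR with calcium dye readout; series mostly up to about 58 µM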)
# Procedure, shortened: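 Agonist-mode calcium mobilisation screen: TRHR-transfected HEK293 cells cultured overnight (18 h), dye-loaded for 2 h at 37 °C, exposed to compounds, and monitored by fluorescence for 3 min.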
# Androgen receptor (Homo sapiens), sequence (P10275 whole entry, looked up): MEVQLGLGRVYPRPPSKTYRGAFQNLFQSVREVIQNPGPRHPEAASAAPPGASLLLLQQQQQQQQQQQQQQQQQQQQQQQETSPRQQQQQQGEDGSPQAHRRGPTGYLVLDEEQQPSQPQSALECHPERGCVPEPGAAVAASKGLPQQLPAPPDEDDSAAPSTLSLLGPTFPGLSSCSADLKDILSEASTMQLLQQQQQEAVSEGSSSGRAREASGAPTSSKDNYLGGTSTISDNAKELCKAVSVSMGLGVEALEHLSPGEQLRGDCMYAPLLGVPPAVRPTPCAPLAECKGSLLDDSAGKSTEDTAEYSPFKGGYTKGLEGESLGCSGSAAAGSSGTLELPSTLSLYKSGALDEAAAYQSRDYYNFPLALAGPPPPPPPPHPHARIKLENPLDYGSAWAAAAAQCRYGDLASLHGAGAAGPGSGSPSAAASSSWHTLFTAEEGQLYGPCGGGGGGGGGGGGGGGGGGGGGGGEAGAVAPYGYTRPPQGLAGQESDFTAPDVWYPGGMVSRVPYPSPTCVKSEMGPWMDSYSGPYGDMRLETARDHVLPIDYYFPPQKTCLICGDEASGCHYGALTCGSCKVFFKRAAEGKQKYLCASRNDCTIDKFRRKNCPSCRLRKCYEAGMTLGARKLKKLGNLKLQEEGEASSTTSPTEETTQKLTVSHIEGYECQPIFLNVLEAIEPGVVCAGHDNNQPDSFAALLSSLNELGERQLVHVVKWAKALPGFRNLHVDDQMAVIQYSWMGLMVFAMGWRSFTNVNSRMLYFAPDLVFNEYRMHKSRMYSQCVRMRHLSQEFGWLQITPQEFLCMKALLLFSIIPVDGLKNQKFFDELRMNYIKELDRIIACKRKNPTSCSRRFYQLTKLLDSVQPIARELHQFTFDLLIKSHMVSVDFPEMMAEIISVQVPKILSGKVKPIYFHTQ
# Thyrotropin-releasing hormone receptor (Homo sapiens), sequence (P34981 whole entry, looked up): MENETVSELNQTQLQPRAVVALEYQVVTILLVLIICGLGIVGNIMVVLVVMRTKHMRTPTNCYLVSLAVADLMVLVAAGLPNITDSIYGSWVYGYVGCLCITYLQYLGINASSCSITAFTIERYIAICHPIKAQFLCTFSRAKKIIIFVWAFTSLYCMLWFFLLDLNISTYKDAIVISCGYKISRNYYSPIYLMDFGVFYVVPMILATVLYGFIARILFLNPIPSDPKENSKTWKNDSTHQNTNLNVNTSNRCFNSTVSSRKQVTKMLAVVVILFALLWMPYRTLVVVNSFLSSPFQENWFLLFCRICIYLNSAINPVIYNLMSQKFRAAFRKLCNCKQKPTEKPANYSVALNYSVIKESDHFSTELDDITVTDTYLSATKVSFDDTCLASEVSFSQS
# Progesterone receptor (Homo sapiens), sequence (P06401 whole entry, looked up): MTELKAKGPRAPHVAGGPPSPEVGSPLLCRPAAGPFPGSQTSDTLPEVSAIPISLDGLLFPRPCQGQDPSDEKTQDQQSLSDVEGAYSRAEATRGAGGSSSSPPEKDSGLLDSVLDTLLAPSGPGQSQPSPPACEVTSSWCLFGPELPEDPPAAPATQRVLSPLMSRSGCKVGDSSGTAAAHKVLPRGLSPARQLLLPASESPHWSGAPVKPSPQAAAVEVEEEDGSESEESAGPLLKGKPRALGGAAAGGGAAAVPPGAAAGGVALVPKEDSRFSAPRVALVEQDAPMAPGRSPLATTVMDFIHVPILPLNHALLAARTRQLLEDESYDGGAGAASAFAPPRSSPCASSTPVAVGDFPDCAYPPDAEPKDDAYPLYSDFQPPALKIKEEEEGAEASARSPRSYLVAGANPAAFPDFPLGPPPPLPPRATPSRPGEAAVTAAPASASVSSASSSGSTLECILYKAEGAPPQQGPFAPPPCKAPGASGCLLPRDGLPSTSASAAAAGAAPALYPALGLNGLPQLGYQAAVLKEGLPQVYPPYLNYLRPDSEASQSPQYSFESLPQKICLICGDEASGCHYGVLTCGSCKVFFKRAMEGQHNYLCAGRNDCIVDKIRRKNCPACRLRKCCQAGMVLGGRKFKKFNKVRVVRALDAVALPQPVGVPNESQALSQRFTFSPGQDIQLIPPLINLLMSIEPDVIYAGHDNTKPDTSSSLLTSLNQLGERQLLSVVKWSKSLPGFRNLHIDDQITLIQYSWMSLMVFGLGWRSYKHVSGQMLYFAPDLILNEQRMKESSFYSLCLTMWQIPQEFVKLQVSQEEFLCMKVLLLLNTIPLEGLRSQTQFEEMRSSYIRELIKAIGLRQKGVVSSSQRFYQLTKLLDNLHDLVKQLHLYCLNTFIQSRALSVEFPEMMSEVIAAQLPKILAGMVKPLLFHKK
# Thyrotropin receptor (Homo sapiens), sequence (P16473 whole entry, looked up): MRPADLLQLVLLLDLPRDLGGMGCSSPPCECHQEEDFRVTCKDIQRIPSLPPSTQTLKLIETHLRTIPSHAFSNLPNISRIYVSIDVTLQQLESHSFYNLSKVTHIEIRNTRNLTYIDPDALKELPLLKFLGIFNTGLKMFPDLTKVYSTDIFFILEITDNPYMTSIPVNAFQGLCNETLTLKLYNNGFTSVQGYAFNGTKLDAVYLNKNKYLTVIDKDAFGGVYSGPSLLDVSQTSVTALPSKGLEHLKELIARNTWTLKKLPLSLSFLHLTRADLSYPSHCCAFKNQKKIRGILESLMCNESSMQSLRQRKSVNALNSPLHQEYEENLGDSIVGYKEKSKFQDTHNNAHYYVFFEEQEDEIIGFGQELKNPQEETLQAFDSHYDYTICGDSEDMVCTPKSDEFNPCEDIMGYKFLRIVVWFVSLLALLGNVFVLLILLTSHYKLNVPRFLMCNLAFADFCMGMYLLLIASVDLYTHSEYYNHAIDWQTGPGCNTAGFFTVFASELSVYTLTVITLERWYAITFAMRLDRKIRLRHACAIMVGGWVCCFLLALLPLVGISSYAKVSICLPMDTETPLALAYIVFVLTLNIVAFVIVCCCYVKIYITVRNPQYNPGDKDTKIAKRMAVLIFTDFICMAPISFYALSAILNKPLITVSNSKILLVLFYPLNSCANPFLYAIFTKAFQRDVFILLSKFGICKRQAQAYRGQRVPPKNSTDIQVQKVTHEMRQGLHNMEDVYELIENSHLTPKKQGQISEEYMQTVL
# Estrogen receptor (Homo sapiens), sequence (P03372 whole entry, looked up): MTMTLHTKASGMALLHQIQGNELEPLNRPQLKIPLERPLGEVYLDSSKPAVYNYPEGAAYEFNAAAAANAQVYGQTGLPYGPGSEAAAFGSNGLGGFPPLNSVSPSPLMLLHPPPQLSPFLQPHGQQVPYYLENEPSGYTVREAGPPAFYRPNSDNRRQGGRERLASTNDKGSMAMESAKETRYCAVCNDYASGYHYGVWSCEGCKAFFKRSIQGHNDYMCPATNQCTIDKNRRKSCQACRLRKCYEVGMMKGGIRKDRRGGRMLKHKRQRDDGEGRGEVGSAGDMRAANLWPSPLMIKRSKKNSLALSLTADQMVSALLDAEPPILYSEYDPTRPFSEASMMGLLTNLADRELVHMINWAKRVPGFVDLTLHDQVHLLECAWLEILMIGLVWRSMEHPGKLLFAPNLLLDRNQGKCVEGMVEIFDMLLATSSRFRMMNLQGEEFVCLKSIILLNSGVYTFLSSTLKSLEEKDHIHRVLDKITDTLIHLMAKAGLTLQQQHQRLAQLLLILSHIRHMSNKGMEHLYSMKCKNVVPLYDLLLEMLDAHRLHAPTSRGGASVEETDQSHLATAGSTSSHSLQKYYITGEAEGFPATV
# Estrogen receptor beta (Homo sapiens), sequence (Q92731 whole entry, looked up): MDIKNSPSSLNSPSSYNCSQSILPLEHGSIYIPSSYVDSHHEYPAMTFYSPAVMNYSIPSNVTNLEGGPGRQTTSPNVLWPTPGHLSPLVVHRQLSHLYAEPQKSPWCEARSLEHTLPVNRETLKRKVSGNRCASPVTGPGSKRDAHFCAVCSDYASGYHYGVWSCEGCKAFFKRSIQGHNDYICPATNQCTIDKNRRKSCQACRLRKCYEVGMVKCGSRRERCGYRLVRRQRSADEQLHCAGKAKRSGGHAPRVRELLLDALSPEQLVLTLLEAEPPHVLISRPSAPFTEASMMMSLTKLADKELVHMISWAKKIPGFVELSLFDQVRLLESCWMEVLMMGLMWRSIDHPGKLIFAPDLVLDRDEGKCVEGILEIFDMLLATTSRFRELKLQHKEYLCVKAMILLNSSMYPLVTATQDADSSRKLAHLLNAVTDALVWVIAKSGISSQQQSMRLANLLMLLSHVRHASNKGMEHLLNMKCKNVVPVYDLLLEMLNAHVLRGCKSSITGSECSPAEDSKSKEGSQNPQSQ
structure (smiles),measurement,setting,value
CNC(=O)Oc1cccc2c1OC(C)(C)C2,Potency,[1],inactive
same,Potency,[2],inactive
same,Potency,[3],inactive
same,Potency,[4],inactive
same,outcome,[5],inactive
same,Potency,[6],inactive
same,Potency,[7],inactive
same,Potency,[8],inactive
same,Potency,[9],inactive
same,Potency,[10],inactive
same,Potency,[11],inactive
same,Potency,[12],inactive
same,Potency,[13],inactive
same,Potency,[14],inactive
same,Potency,[15],inactive
same,Potency,[16],inactive
ClC(Cl)(Cl)Br,Potency,[1],inactive
same,Potency,[17],inactive
same,"activity, negative = inhibition",[2],-1.76% [at 19 µM] (inactive)
same,Potency,[3],inactive
same,Potency,[4],inactive
same,Potency,[6],inactive
same,Potency,[18],inactive
same,Potency,[8],inactive
same,Potency,[9],inactive
same,Potency,[10],inactive
same,Potency,[11],inactive
same,Potency,[12],inactive
same,Potency,[13],inactive
same,Potency,[19],inactive
same,Potency,[14],inactive
same,Potency,[15],inactive
same,Potency,[16],inactive
same,outcome,[20],inactive
OCCOCCO,Potency,[1],4.46 µM (active) and inactive
same,Potency,[17],inactive
same,Potency,[2],inactive
same,Potency,[3],inactive
same,Potency,[4],inactive
same,Potency,[6],inactive
same,Potency,[7],inactive
same,Potency,[9],inactive
same,Potency,[10],inactive
same,Potency,[11],inactive
same,Potency,[13],inactive
same,Potency,[19],inactive
same,Potency,[14],inactive
same,Potency,[15],inactive
CC(C)(c1ccccc1)c1ccc(O)cc1,Potency,[1],27.1 µM (active) and 30.6 µM (active)
same,Potency,[2],4.82 µM (active) and 7.7 µM (active)
same,Potency,[3],inactive
same,Potency,[4],60.6 µM (active)
same,Potency,[6],68 µM (active)
same,Potency,[7],15.2 µM (active) and 15.4 µM (active)
same,Potency,[8],inactive
same,Potency,[9],inactive
same,Potency,[10],inactive
same,Potency,[12],inactive
same,Potency,[13],inactive
same,Potency,[19],inactive
same,Potency,[14],inactive
same,Potency,[15],inactive
same,Potency,[16],inactive
same,outcome,[20],inactive
CCNc1nc(Cl)nc(NC(C)(C)C#N)n1,Potency,[1],685 nM (active)
same,Potency,[17],inactive
same,Potency,[2],inactive
same,Potency,[3],inactive
same,Potency,[4],inactive
same,Potency,[6],inactive
same,Potency,[8],inactive
same,Potency,[9],inactive
same,Potency,[10],inactive
same,Potency,[11],inactive
same,Potency,[13],inactive
same,Potency,[14],inactive
same,Potency,[15],inactive
NC(=O)CN1CCCC1=O,Potency,[1],inactive
same,Potency,[17],inactive
same,Potency,[2],inactive
same,Potency,[3],inactive
same,Potency,[4],inactive
same,Potency,[6],inactive
same,Potency,[9],inactive
same,Potency,[10],inactive
same,Potency,[12],inactive
same,Potency,[13],inactive
same,Potency,[14],inactive
same,Potency,[15],inactive
same,Potency,[16],inactive
C=CC(=O)OCC(CC)(COC(=O)C=C)COC(=O)C=C,Potency,[1],2.23 µM (active) and 3.06 µM (active)
same,Potency,[3],62.8 µM (active) and 24.3 µM (active)
same,Potency,[4],62.8 µM (active) and 19.3 µM (active)
same,outcome,[5],inactive
same,Potency,[6],31.5 µM (active) and 19.3 µM (active)
same,Potency,[7],inactive
same,Potency,[18],inactive
same,Potency,[8],inactive
same,Potency,[9],70.4 µM (active) and 43.3 µM (active)
same,Potency,[10],inactive
same,Potency,[11],25 µM (active) and 17.2 µM (active)
same,Potency,[12],56 µM (active) and 43.3 µM (active)
same,Potency,[13],70.4 µM (active) and 24.3 µM (active)
same,Potency,[14],inactive
same,Potency,[15],inactive
same,Potency,[16],inactive
OC(c1ccc(Cl)cc1)(c1cncnc1)c1ccccc1Cl (stereo unspecified),Potency,[1],inactive
same,Potency,[17],inactive
same,Potency,[2],24.3 µM (active)
same,Potency,[3],24.8 µM (active) and inactive
same,Potency,[4],49.4 µM (active)
same,Potency,[6],62.2 µM (active) and inactive
same,Potency,[7],inactive
same,Potency,[9],inactive
same,Potency,[10],inactive
same,Potency,[12],inactive
same,Potency,[19],inactive
same,Potency,[14],inactive
same,Potency,[15],inactive
same,Potency,[16],inactive
same,outcome,[20],inactive

# — PubChem BioAssay (Tox21)
